Each structure is given as a SMILES string. The campaign covered roughly 360,000 compounds. About 6,000 (1.7%) were called active. Inconclusive results (about 8%) are left out. The list comes from a sample in which actives are over-represented; it also holds similar structures and randomly drawn compounds. Entries that show only a call come without a potency. A number with no mark means an inactive call. Calls come from the whole dose curve; as a rule, active = well fitted cell-killing curve with a large enough effect; inconclusive = small, poorly fitted or top-dose-only effect, or effect the other way; inactive = flat fitted curve, though single readings scatter.
Potency is the fitted concentration of half-maximal effect.

The assay is described as follows: qHTS for induction of synthetic lethality in tumor cells producing 2HG: qHTS for the HT-1080-NT fibrosarcoma cell line.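 Note: NT is the 2HG producing partner of a matched IDH1 knockdown line; nearly all actives have a fitted effect of over 55% in size.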 As to conditions: HT-1080-NT fibrosarcoma viability, CellTiter-Glo ATP luminescence, 48 h; series mostly up to 46.1 µM. In a few lines:
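Viability of the 2HG-overproducing fibrosarcoma line after 48 hours of compound exposure at 37 degrees C was determined by luminescence with CellTiter-Glo, and concentration-effect curves were then fitted and categorized.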
On the technique in general: Quantitative high-throughput screening tests each substance at several concentrations.
`COc1cccc(CN(C)CC(=O)Nc2ccccc2C(=O)Nc2ccccc2)c1`: the Potency result is “inactive”.

For `COc1ccc(CCNS(=O)(=O)c2cccc3cccnc23)cc1OC`, the Potency result is “inactive”. `O=C1Nc2ccccc2NC(c2ccc3c(c2)OCO3)=C1N(Cc1ccc(F)cc1)C(=O)c1ccco1`: the Potency result is “inactive”.

`Cc1ccccc1S(=O)(=O)NC(=O)C1(C)CCN1C(=O)C1(c2ccccc2)CCCC1` (centres undefined): the Potency result is “inactive”.

Regarding `CC1=C(C(=O)N2CCOCC2)CC(CC(=O)NCC2CCCCC2)C(=O)N1Cc1ccc(F)cc1` (centres undefined), the Potency entry is “inactive”. On the same count and under the same terms, under `C=CCn1c(CC(=O)Nc2cccc(OC)c2)nnc1SCC(=O)NC1CCCCC1` stands “inactive”; under `COc1ccc(C2CC(c3cccc(OC)c3)=NN2c2ccc(S(N)(=O)=O)cc2)cc1` (centres undefined), 18.4 µM (active); under `COCCCn1c(=O)/c(=C/c2ccccc2OC(C)C)s/c1=C(\C#N)C(=O)Nc1ccc(C(=O)O)cc1`, “inactive”.

As to `COc1ccccc1NC(=O)COC(=O)COc1ccccc1F`, the Potency result was “inactive”. On the same count and under the same terms, under `CCNC(=O)C1(C)CCCN1C(=O)c1ccc(N(C)C)cc1` (centres undefined) stands “inactive”; under `O=C(CSc1ccccc1)Nc1nnc(/C=C/c2ccccc2)s1`, 23.1 µM (active); under `O=C1CC[C@@H](C(=O)N2CSC[C@@H]2C(=O)Nc2ccc(C(F)(F)F)cc2)N1`, “inactive”. Still for that read-out and setting: as for `Cc1ccccc1CN1C(=O)CSCC1(C)C(=O)Nc1c(C)cccc1C` (centres undefined), the entry is “inactive”; as for `Cc1ccc(Cl)cc1-c1ccc(/C=N/n2cnnc2)o1`, “inactive”. Turning to `CCOc1ccc2[nH]c(=S)sc2c1`, the Potency entry was “inactive”.

Turning to `COc1ccc(C2NC(=O)c3ccccc3N2)cc1` (centres undefined), the Potency result is “inactive”. The same measure, in the same setting: under `COc1ccccc1-c1cc(NC(C)=O)c2ncc(-c3ccc(F)cc3)n2c1` stands “inactive”.

Consider `O=C(C=CC(=O)Nc1ccc(F)cc1F)Nc1ccc(F)cc1F`, for which the Potency result was “inactive”. For `COc1ccc(CC2c3cc(OC)c(OC)cc3CC[N+]2(C)CCC(=O)OCCCCCOC(=O)CC[N+]2(C)CCc3cc(OC)c(OC)cc3C2Cc2ccc(OC)c(OC)c2)cc1OC` (centres undefined), the Potency is 18.4 µM (active). The same measure, in the same setting: as for `Cc1nn(C)c(C)c1NS(=O)(=O)c1ccc(OC(F)(F)F)cc1`, the entry is “inactive”; as for `CCc1nc2c(OCc3ccccc3)cccn2c1N(C)C(=O)c1ccco1`, “inactive”. On the same count and under the same terms, as for `CCCCOC(=O)Nc1nnc(CC(=O)NCc2ccccc2)s1`, the figure is 4.11 µM (active). The same measure, in the same setting: as for `Cc1cc(C(C)(C)C)cc(C)c1N`, the entry is “inactive”; as for `COc1ccc(S(=O)(=O)N2CCCCCC2)cc1NC(=O)Cc1ccc(OC)c(OC)c1`, “inactive”. `CN(C)S(=O)(=O)Oc1ccccc1C(=O)Nc1ccccc1Cl`: the Potency result is “inactive”.

Turning to `O=C(NCCc1ccc(Cl)cc1)c1cccc(N2CCCC2=O)c1`, the Potency entry was “inactive”. On to `NC(c1csc(NC(=O)Nc2cccc(C(F)(F)F)c2)n1)C1CCCCC1` (centres undefined), for which the Potency is 8.2 µM (active). As for `CCc1nc2c(OCc3ccc(C(=O)OC)cc3)cccn2c1N(C)C(=O)C(C)C`, the Potency entry is “inactive”.

For the compound `COc1ccc(S(=O)(=O)N(C)C[C@H]2OCc3cnnn3CCCC(=O)N([C@H](C)CO)C[C@H]2C)cc1`, the Potency result was “inactive”.

With `O=C(Nc1nnc(SCc2ccccc2Cl)s1)c1cccc([N+](=O)[O-])c1`, the Potency is 18.4 µM (active). The same measure, in the same setting: under `Cc1cccc(C)c1-n1nnnc1C(CCc1ccccc1)N1CCN(C/C=C/c2ccccc2)CC1` (centres undefined) stands “inactive”; under `Cc1c2cnn(CC(=O)NCCCN3CC(C)CC(C)C3)c(=O)c2c(C)n1Cc1ccc(Cl)cc1` (centres undefined), 23.1 µM (active); under `COc1cccc(/C=N/NC(=O)CNC(=O)c2ccc(S(=O)(=O)N3CCOCC3)cc2)c1OC`, “inactive”. For `CS(=O)(=O)Nc1cccc(-c2cn3ccccc3n2)c1`, the Potency result is “inactive”. `CC1=NN(c2ccc(Cl)c(C(=O)O)c2)C(=O)/C1=C/c1ccc(-c2ccccc2[N+](=O)[O-])o1`: the Potency result was “inactive”. On to `O=C(Nc1ccccc1)c1nnsc1S(=O)(=O)c1ccc(Cl)cc1`, for which the Potency was 20.6 µM (active). As to `COCC(C)NC(=O)COc1nncc2ccccc12` (centres undefined), the Potency entry was “inactive”. Same read-out and setting: as for `COc1ccc(-c2ccc(Nc3ccc(S(=O)(=O)N4CCCC4)cc3)nn2)cc1OC`, the figure is 11.2 µM (active); as for `O=C(O)CSc1c2c(nc3cc(C(=O)Nc4cccc(C(F)(F)F)c4)ccc13)CCCC2`, “inactive”. As to `COc1cccc(-n2c(SCC(=O)NC3CCCCC3)nc3n[nH]c(C)c3c2=N)c1`, the Potency is 14.6 µM (active). The same measure, in the same setting: under `COC(=O)c1ccc(NCc2cc(O)ccc2O)cc1` stands 16.4 µM (active); under `O=c1cc(-c2ccccc2)[nH]c2cc(F)ccc12`, 2.59 µM (active); under `C[C@H]1CN([C@@H](C)CO)C(=O)c2cc(-c3ccccc3F)cnc2O[C@H]1CN(C)C(=O)C1CCOCC1`, “inactive”. As for `Fc1cnc(N2CCOCC2)nc1NCc1ccccc1`, the Potency entry is “inactive”. The same measure, in the same setting: as for `Cc1ccc(CCC(=O)Nc2ncc(Cc3cc(Cl)ccc3Cl)s2)o1`, the figure is 1.16 µM (active). The same measure, in the same setting: under `CCCOc1ccc(C(=O)CCC(=O)OC(C)C(=O)Nc2ccc(NC(C)=O)cc2)cc1` (centres undefined) stands “inactive”. Still for that read-out and setting: as for `OC[C@@H]1CN(Cc2cccs2)C[C@H](n2cnc3c(NC4CCCC4)ncnc32)O1`, the entry is “inactive”.

For the compound `COc1ccc(CC(=O)Nc2sc(Cc3ccccc3)c(C)c2C(N)=O)cc1`, the Potency result was “inactive”. Same read-out and setting: under `Cc1cc(C)cc(NS(=O)(=O)c2ccc(Oc3ncc(C(F)(F)F)cc3Cl)cc2)c1` stands 23.1 µM (active); under `Cc1cccc(N(CC(=O)N2CCCC2)S(C)(=O)=O)c1C`, “inactive”; under `Cc1ccc2nc(-c3cccnc3)c(NC3CCCC3)n2c1`, “inactive”. Same read-out and setting: as for `CC1(C(=O)Nc2ccc3c(c2)OCCO3)CSCC(=O)N1CCOc1ccccc1` (centres undefined), the entry is “inactive”. Turning to `Cc1ccn2c(-c3csc(Nc4ccc(C(=O)O)cc4)n3)c(C)nc2c1`, the Potency entry was “inactive”. Still for that read-out and setting: under `CC(=O)Nc1ccc2nc(NC(=O)CS(=O)(=O)c3ccc(F)cc3)sc2c1` stands “inactive”; under `COCCNc1nc(Nc2ccccc2Cl)c2sc(-c3ccccc3)cc2n1`, “inactive”. Same read-out and setting: under `CC1Cc2[nH][nH]c(=O)c2C(C2CCCC2)O1` (centres undefined) stands “inactive”.

For `CCOc1ccc(CCN2C(=O)c3cccnc3C2=O)cc1OCC`, the Potency entry was “inactive”. On the same count and under the same terms, as for `CC(C)c1ccc2c(c1)c(SC(C)(C)C)c(CC(C)(C)C(=O)O)n2Cc1ccc(Cl)cc1`, the figure is 13 µM (active); as for `CCOC(=O)N1CCN(S(=O)(=O)c2ccc(Br)cc2)CC1`, “inactive”; as for `Cc1cccc(-c2cnc(C(O)c3ccc4ccccc4c3)[nH]2)c1` (centres undefined), “inactive”.

Take `Cc1cccc2cc3c(N)c(C(=O)N4CCCc5ccccc54)sc3nc12`: the Potency was 3.26 µM (active). `COc1cccc(NC(=O)COC(=O)CCOc2ccccc2OC)c1`: the Potency result is “inactive”.

Turning to `O=[N+]([O-])c1ccccc1NCc1ccccc1Cl`, the Potency entry was “inactive”. The same measure, in the same setting: under `COc1ccccc1-n1c(SCC(=O)Nc2cccc(C(=O)O)c2)nnc1-c1ccccc1O` stands “inactive”; under `COc1ccc(C2=Nc3ccccc3NC(=O)C2N(C(=O)c2cc3ccccc3[nH]2)c2ccccc2)cc1` (centres undefined), “inactive”; under `CCOC1=C2[C@H]([C@H]3C(=O)N(c4ccccc4)C(=O)[C@H]3C1)[C@@H](c1ccccc1)N(S(=O)(=O)c1ccc(C)cc1)[C@H]2c1ccccc1`, “inactive”. Same read-out and setting: as for `CS(=O)(=O)N1CCCCC1c1cc(C(=O)NCc2ccccc2)no1` (centres undefined), the entry is “inactive”. On to `CCN(Cc1ccncc1)C(=S)Nc1ccccc1C`, for which the Potency entry was “inactive”. As for `CCOC(=O)[C@H]1Nc2ccc(Cl)cc2[C@@H]2[C@H]1C1CC(c3ccccc31)N2C(=O)OCc1ccccc1` (some centres undefined), the Potency entry was “inactive”. As to `COc1cc(C=NC2CCCCC2)ccc1O`, the Potency result was “inactive”. As for `Cc1cc(C(=O)Nc2nnc(C3CC3)s2)c(C)s1`, the activity, negative = less viability was -2.13% [at 9.24 µM].

`O=C(COC(=O)c1ccc([N+](=O)[O-])cc1Cl)NC(=O)c1ccccc1`: the Potency entry is “inactive”. As to `CN(C)CCOc1ccc(Cl)cc1C(C)(C)C`, the Potency entry is “inactive”. On the same count and under the same terms, as for `CCc1ccc(CNC(=O)C2CCN(c3nnc(C)c4c(C)n(-c5ccc(C)cc5)nc34)CC2)cc1`, the figure is 13 µM (active).

For the compound `O=c1c([N+](=O)[O-])cccn1Cc1ccc(F)cc1Cl`, the Potency was 14.6 µM (active). Turning to `COc1ccc(-c2ccc(C(=O)NCCN3CCOCC3)c3occc23)c(C)c1`, the Potency is 16.4 µM (active). On to `COc1ccc([C@H]2C[C@@H](n3cc(COC(=O)c4ccccc4)nn3)[C@H](O)CN2C(=O)c2cccs2)cc1`, for which the Potency result is “inactive”. Same read-out and setting: under `COc1cc(CNc2ncnc3c2ncn3[C@H]2CN(Cc3cccs3)C[C@@H](CO)O2)cc(OC)c1OC` stands “inactive”; under `COc1ccc(CNc2nccs2)cc1`, “inactive”; under `COc1ccc(CNS(=O)(=O)c2ccc(-c3cnc(C4CC4)o3)cc2)cc1`, “inactive”. On the same count and under the same terms, as for `CC(C)c1cc(C(=O)NC2CCCCCC2)c2ccccc2n1`, the entry is “inactive”.

Consider `COc1ccc(CN2CCCC(CNC(=O)c3ccc(F)cc3)C2)cc1OC` (centres undefined), for which the Potency entry is “inactive”. Still for that read-out and setting: under `CC1(C(=O)NS(=O)(=O)c2ccccc2Cl)CCN1C(=O)c1cccc(F)c1` (centres undefined) stands “inactive”; under `CCOC(=O)N1CCN(C(=O)c2ccccc2N(Cc2ccccc2)S(=O)(=O)c2ccc(OC)cc2)CC1`, 3.26 µM (active). Still for that read-out and setting: under `COc1cc(C(O)c2nc(-c3cnn(C)c3)cs2)ccc1F` (centres undefined) stands “inactive”; under `Cc1nc(C(F)(F)F)ccc1C(=O)N1CCC1(C)C(=O)NS(=O)(=O)c1ccccc1Cl` (centres undefined), “inactive”; under `Cc1cc(=O)c2ccc(NC(=O)c3ccccc3)cc2[nH]1`, “inactive”.

Turning to `N#Cc1ccc(C(C(=O)NCc2ccccc2)n2c(=O)c(-c3ccco3)nc3ccccc32)cc1` (centres undefined), the Potency result was “inactive”. As to `Cc1ccc(CNC(=O)CCNC(=O)Cn2ccc3ccccc3c2=O)cc1`, the Potency result was “inactive”. Still for that read-out and setting: as for `Cn1nc(N)c2ncc(C(Cl)(Cl)Cl)nc21`, the entry is “inactive”. Still for that read-out and setting: under `CCCNC(=O)C1(C)CCN1C(=O)C1(c2ccccc2)CC1` (centres undefined) stands “inactive”; under `COc1ccc(CC(NC(C)=O)C(=O)NC2CCN(C(=O)c3ccc(OC)c(OC)c3)CC2)cc1OC` (centres undefined), “inactive”; under `COc1cccc(C(O)c2nc3ccccc3n2C)c1` (centres undefined), “inactive”. The same measure, in the same setting: under `NC(c1ccccc1)c1csc(NC(=O)Nc2cccc(C(F)(F)F)c2)n1` (centres undefined) stands 18.4 µM (active); under `Cc1ccc(S(=O)(=O)N(Cc2cccc([N+](=O)[O-])c2)C(=O)N2CCN(C)CC2)cc1`, “inactive”; under `CCOC(=O)C1CCCN(C(=O)c2ccc(C)c(F)c2)CC1` (centres undefined), “inactive”. Take `COc1ccc(S(=O)(=O)NCCCc2ccccc2)cc1`: the Potency entry was “inactive”. With `CC(=O)OC[C@@H]1CN(Cc2ccccc2)C[C@H](n2cnc3c(NCc4ccco4)ncnc32)O1`, the Potency entry is “inactive”. With `CCOC(=O)N1C(=O)C[C@](Sc2ccc(C)cc2)(C(=O)OC)[C@H]1c1ccccc1`, the Potency result was “inactive”.

The values above are taken from PubChem BioAssay AID686970 (National Center for Advancing Translational Sciences (NCATS), 2013).
